Source: PubChem BioAssay (National Center for Advancing Translational Sciences (NCATS))
The list is not random: actives were taken first. Their share in the collection is about 7.5%.
FLuc modulator: firefly luciferase modulation, counter-screen for miR-21 project. AID 588342. Potency, µM (doses to about 57.5 µM), for the others: top-dose activity change, negative = inhibition, hits mostly inhibitors. hit rate 6.9% among 360,000. purified FLuc, Km substrates, luminescence inhibition;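 also: plate controls were vehicle for no effect and reference inhibitor for full effect; nearly all actives have a fitted effect of over 55% in size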
Target sequence (P08659 whole entry, looked up): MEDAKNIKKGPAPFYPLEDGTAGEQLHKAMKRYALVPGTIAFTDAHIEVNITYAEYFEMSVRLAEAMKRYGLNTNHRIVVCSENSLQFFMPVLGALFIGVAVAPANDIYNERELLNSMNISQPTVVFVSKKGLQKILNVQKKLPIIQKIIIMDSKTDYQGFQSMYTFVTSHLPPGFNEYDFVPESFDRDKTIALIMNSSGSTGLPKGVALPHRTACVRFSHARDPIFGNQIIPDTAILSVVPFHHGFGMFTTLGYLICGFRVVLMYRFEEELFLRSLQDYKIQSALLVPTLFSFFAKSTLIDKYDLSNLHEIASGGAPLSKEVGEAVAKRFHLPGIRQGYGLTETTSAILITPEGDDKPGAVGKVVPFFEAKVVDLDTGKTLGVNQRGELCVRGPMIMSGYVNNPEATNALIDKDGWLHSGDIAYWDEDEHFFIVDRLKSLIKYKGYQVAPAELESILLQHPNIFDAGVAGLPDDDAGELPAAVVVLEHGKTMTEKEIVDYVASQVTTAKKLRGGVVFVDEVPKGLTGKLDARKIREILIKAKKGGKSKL
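Biochemical qHTS of compounds, final roughly 60 µM downward over six points, against 10 nM purified firefly luciferase using Km concentrations of substrates (10 uM D-luciferin, 10 uM ATP) in Tris acetate pH 7.5 buffer; luminescence output.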
Rab9 promoter act: Rab9 promoter activation; Potency, µM (titrated, usually from 9.22 µM), for inactives: at the top dose activation, negative = inhibition, usual class: activators; AID 485297; hit rate 2.8% among 320,000; Huh7 Rab9 promoter-luciferase reporter, luminescence, 24 h; also: % of control where 0% means no effect; nearly all actives have a fitted effect of over 60% in size
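Huh7 reporter line, Rab9 promoter upstream of luciferase. Compound exposure 24 h at 37 °C in reduced-serum medium with 10% FBS. Read-out: luminescence.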
NPC1 prom act: activators of NPC1 promoter | Huh7 NPC1 promoter luciferase reporter, 24 h | Potency, µM (doses to about 9.22 µM), without a hit: top-dose activation, actives largely listed as activators | hit rate 2.4% among 320,000; also: % of control where 0% means no effect; nearly all actives have a fitted effect of over 60% in size
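Quantitative HTS used a cell-based reporter: Huh7 cells stably bearing the NPC1 promoter upstream of luciferase were treated with compounds for 24 h, and promoter activation was read as luminescence.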
SMN2 splice enh: increases expression of the SMN2 splice variant | HEK293 SMN2-luciferase splicing reporter, luminescence, 30-36 h | Potency, µM (highest dose often 46.1 µM), for the others: top-dose activity change, positive = activation, hits mostly activators | hit rate 2.8% among 210,000; also: % of control where 0% means no effect; nearly all actives have a fitted effect of over 55% in size
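HEK293 cells carry an SMN2 minigene-luciferase reporter in which exon 7 inclusion puts luciferase in frame. Cells were seeded at 2000 cells/well, attached for 10-12 hours, then exposed to compounds for 30-36 hours at 37C before ONE-Glo luminescence.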
ELG1 genotoxic: genotoxicity induction in ELG1-luciferase HEK293T cells; HEK293T ELG1-luciferase reporter, luminescence, 16 h; Potency, µM (doses to about 46 µM), without a hit: top-dose activity change, positive = activation, hits mostly activators; hit rate 1.3% among 330,000; also: % of control where 0% means no effect; nearly all actives have a fitted effect of over 60% in size
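Step 1: seed 2,000 HEK293T ELG1-luciferase cells per well. Step 2: add compound or DMSO, incubate 16 hr at 37 °C. Step 3: ONE-Glo, 30 min at room temperature, read luminescence.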
Starred values were filed as active, the others as inactive; ? = inconclusive; / = no result shown; [ ] = dose if it differs, or a comment. Calls follow the shape of the dose curve; as a rule, active = well fitted curve in the direction sought with a large enough effect; inconclusive = small, poorly fitted or top-dose-only effect, or another doubt; inactive = no such curve, though single readings can be large; an effect the other way counts as inactive or inconclusive. Potency is read from the fitted curve at half-maximal effect.

SMILES	FLuc modulator	Rab9 promoter act	NPC1 prom act	SMN2 splice enh	ELG1 genotoxic
O=C(O)c1cccc(NC(=S)N/N=C/c2ccccc2OCc2cccc(Br)c2)c1	?	0%	-1%	6%	3%
CCCCCCCCCCCCCCCC(=O)OC(CC(=O)O)C[N+](C)(C)C (centres undefined)	3%	-13%[46.1 µM]	1%[46.1 µM]	-6%	-1%
O=C(CNc1cccc(S(=O)(=O)N2CCCC2)c1)Nc1cccc(C(F)(F)F)c1	/	/	/	/	-2%
CCOC(=O)c1ccc(NC(=O)Cc2noc3ccc(C)cc23)cc1	8.5µM*	/	/	/	/
COc1ccc(C2C3=C(N=C4SCC(=O)N42)c2ccccc2CC3)cc1OC (centres undefined)	-13%	2%	1%	-17%	-1%
CC(=O)Oc1ccc(/C=C2/Oc3ccccc3C2=O)cc1	3.8µM*	13%	17%	/	?
Cc1ccccc1/C=N/Nc1nc2ccccc2c(=O)n1O	15µM*	7%	13%	/	17%
CCC(CO)NCc1cc(OC)c(OCC(=O)NCCc2ccccc2)cc1Br (centres undefined)	1%	-2%	0%	-5%	-2%
COc1ccccc1/C=C/C(=O)Nc1cccnc1Cl	27µM*	29%	?	/	18%
COc1ccc(-c2noc(CSc3nc(N)cc(=O)[nH]3)n2)cc1	21µM*	-2%	4%	/	0%
NC(=O)c1c(NC(=O)c2ccccc2C(=O)O)sc2c1CCCC2	17µM*	5%	2%	/	-6%
O=C(Nc1nnc(-c2cccs2)s1)c1cccc(F)c1	?	0.89µM*	1.8µM*	8.9µM*	?
O=C(NCc1ccco1)c1cccs1	-2%	-4%	4%	-11%	-1%
O=C(c1ccccc1)c1ccc(OC(=O)C2CCCCC2)cc1	13µM*	-5%	0%	/	2%
O=C(Nc1nc(-c2ccc(F)cc2)cs1)C1CCCO1 (centres undefined)	12µM*	23%	18%	11%	11%
COC(=O)[C@@]1(Cc2ccc(OC)cc2)[C@H]2c3cc(C(=O)N4CCCC4)n(CCc4ccc(O)c(OC)c4)c3C[C@H]2CN1C(=O)c1ccccc1	/	/	/	-15%	/
Cc1ccccc1C1C(=O)c2ccccc2C1=O	-1%	7%	-5%	/	-5%
Cn1c(CCN2CCN(c3ccccc3)CC2)nc2cc(NC(=O)c3ccco3)ccc21	-13%	4.5µM*	5%	-14%	-6%
COC(=O)[C@@H]1C[C@H]2CC[C@H](O)C[C@H]2N1Cc1c(F)cccc1Cl	/	/	/	7%	/
CCOc1ccc(C(=O)OCC(=O)N(Cc2ccccc2)Cc2ccccc2)cc1OC	2%	-5%	0%	/	0%
Cc1ccccc1NC(=O)/C(C#N)=C/c1ccc(-c2ccc(Cl)c(C(=O)O)c2)o1	19µM*	3.2µM*	2.8µM*	/	12%
Oc1cc(NCc2ccccc2)cc2cccnc12	?	-18%	-31%	/	/
CC(NC(=O)c1cccc(S(=O)(=O)N2CCN(C)CC2)c1)c1ccc(Cl)cc1Cl (centres undefined)	-1%	-8%	-3%	/	-6%
O=c1c2ccccc2oc2cc(NCCCN3CCOCC3)ccc12	11µM*	3.5µM*	4µM*	/	?
CC(=O)Nc1ccc(Nc2nc(-c3cc4ccccc4oc3=O)cs2)cc1	5.4µM*	?	?	/	?
SMILES	FLuc modulator	Rab9 promoter act	NPC1 prom act	SMN2 splice enh	ELG1 genotoxic
COc1ccc(-c2n[nH]c(C)c2-c2ccc(Cl)cc2)c(O)c1	1%	3%	2%	-16%	-6%
CSc1nc2sc3c(c2c(=O)n1-c1ccccc1)CCC(C(C)(C)C)C3 (centres undefined)	1%	/	/	3%	/
Cn1nccc1C(=O)Oc1ccc(/C=N/NC(=O)c2ccccc2O)cc1	17µM*	9%	-1%	-17%	2%
O=C(NC(=S)Nc1ccc(Cl)cn1)C12CC3CC(CC(C3)C1)C2	11µM*	?	?	17%	7%
O=C(Oc1cccc(F)c1)c1ccc2c(=O)n3c(nc2c1)CCC3	15µM*	-4%	-1%	/	3%
O=C(O)c1ccccc1C(=O)NCCCCCCNC(=O)c1ccccc1C(=O)O	2%	0%	1%	/	-3%
CCCC(=O)Nc1ccc(C(=O)Nc2nc(CC(=O)OCC)cs2)cc1	15µM*	-1%	1%	-3%	-1%
CN(C)C(CNC(=O)c1ccc(S(=O)(=O)Nc2cccc(C(F)(F)F)c2)cc1)c1ccco1 (centres undefined)	5%	-4%	-1%	/	-8%
